An excerpt weighted towards active compounds, which were near 5.7% of everything screened.
DAX1 inh-1 = DAX1 (NR0B1) inhibitors on StAR promoter, primary screen, cell-based, luminescence, SF-1 (NR5A1), full-length DAX-1. 370,000 compounds, 1.1% hits. HEK293T StAR-luciferase reporter, SF-1/DAX-1 repression relief. inhibition, % at 6.8 µM. AID 652010, 2013;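 active = inhibition above the mean over all tested compounds plus 3 SD, cut at about 3.6% in these data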;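 note: 0% = DAX-1 cells with DMSO and 100% = cells lacking DAX-1 with DMSO; higher inhibition means more luminescence from relief of DAX-1 repression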
hgDAF-12 ag = H. glycines DAF-12 receptor agonists, primary screen, cell-based, luminescence, HEK293, GAL4 fusion, UAS-luciferase | HEK293 GAL4-hgDAF12 UAS-luciferase reporter, agonist luminescence; normalized to butyrate control | activation, % at 6.8 µM | 370,000 compounds, 1.8% hits;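 active = activation above a cutoff set at the mean of all screened compounds plus 3 SD, cut at about 10% in these data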;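 note: 0% = DMSO wells and 100% = sodium butyrate wells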
hcDAF-12 act = H. contortus DAF-12 nuclear receptor activators, primary screen, cell-based, luminescence, HEK293, lit1-tk-luc reporter; HEK293 hcDAF-12 lit1-tk-luc reporter; 0% DMSO, 100% Δ7-dafachronic acid; activation, % at 6.8 µM; 370,000 compounds, 1.4% hits; AID 652067, 2013;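 active = activation above the mean of all tested compounds plus 3 SD, cut at about 5.5% in these data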;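 note: 100% = response to 3 µM Δ7-dafachronic acid high control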
DAX1 inh-2 = DAX1 (NR0B1) inhibitors, primary screen, cell-based, HEK293, Gal4-DAX1, luciferase luminescence. HEK293 Gal4-DAX1 luciferase reporter. 340,000 compounds, 0.99% hits. Nuclear receptor subfamily 0 group B member 1 (Homo sapiens), P51843. inhibition, % at 6.75 µM;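 active = inhibition above the mean over all tested compounds plus 3 SD, cut at about 4.2% in these data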;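 note: 0% = DAX1-transfected cells with DMSO and 100% = empty-vector control cells with DMSO; inhibition shows as a rise in luminescence from relieved DAX1 repression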
AHR act = AHR activators, primary screen, cell-based, luminescence, luciferase reporter, human; 320,000 compounds, 2.5% hits; AID 2796, 2010; AHR-responsive luciferase reporter cells; Aryl hydrocarbon receptor (Homo sapiens), P35869; activation, % at 5 µM; in the data active = activation above about 47%;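 note: 0% = vehicle wells and 100% = reference agonist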
Target sequence (P35869 whole entry, looked up): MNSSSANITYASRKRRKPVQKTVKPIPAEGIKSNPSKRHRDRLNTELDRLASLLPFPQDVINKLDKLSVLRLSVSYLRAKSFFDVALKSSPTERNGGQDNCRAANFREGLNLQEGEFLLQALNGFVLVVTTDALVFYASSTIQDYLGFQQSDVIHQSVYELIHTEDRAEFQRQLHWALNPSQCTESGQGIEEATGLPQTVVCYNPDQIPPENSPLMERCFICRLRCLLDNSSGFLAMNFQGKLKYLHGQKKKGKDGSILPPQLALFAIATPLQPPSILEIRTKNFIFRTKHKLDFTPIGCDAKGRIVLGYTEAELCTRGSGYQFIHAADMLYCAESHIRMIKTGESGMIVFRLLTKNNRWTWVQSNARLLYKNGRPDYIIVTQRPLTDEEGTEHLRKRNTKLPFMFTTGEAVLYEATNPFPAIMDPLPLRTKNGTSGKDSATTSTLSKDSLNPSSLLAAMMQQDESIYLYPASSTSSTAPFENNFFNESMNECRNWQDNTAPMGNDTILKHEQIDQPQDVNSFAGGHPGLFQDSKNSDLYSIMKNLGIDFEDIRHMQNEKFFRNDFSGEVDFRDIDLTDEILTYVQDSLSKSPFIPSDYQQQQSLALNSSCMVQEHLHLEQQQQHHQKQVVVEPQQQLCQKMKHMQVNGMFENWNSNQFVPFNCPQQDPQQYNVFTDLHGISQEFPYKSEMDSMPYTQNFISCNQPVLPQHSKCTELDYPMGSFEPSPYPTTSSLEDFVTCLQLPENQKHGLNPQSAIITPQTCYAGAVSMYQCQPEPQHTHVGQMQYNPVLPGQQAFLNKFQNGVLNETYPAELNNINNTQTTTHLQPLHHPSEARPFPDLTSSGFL
ssDAF-12 act = S. stercoralis DAF-12 nuclear receptor activators, primary screen, cell-based, luminescence, HEK293, GRIP1 co-expression, lit1-tk-luc; Nuclear hormone receptor DAF-12 (Strongyloides stercoralis); AID 652126, 2013; activation, % at 6.8 µM; 370,000 compounds, 1% hits; HEK293 ssDAF-12/GRIP1 lit1-tk-luc reporter; % of 3 µM dafachronic acid response;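 active = activation above the mean over all tested compounds plus 3 SD, cut at about 0.9% in these data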;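 note: 0% = DMSO-only wells and 100% = 3 µM delta7-dafachronic acid wells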
LXRb hcDAF ctr = LXR agonists, Gal4 luciferase reporter, confirmation, counter-screen for hcDAF-12 agonist project, cell-based, luminescence, HEK293, H. contortus campaign; AID 743027, 2013; activation, % at 6.8 µM; shares compounds with hcDAF-12 act; HEK293 Gal4-LXR tk-luc reporter, 24 h; normalized: DMSO 0%, positive control 100%; 3,400 tested, under 10 active;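 active = mean percent activation of the reporter above a cutoff set as the average over tested compounds plus their standard deviation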
hcDAF12 ag = H. contortus DAF-12 receptor agonists, confirmation, cell-based, luminescence, HEK293, lit1-tk-luc, triplicate; shares compounds with hcDAF-12 act; HEK293 hcDAF-12 lit1-tk-luc reporter; % of Δ7-dafachronic acid response; activation, % at 6.8 µM; 3,400 compounds, 61% hits;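 active = mean activation across triplicate tests above the threshold derived from the earlier primary screen, cut at about 5.5% in these data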;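 note: 0% = DMSO only wells and 100% = 3 µM Δ7-dafachronic acid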
hgDAF12 conf = H. glycines DAF-12 receptor agonists, confirmation, cell-based, luminescence, HEK293, GAL4-LBD fusion | shares compounds with hgDAF-12 ag | HEK293 GAL4-hgDAF12 luciferase reporter, agonist mode; percent of butyrate response | activation, % at 6.8 µM | 3,300 compounds, 80% hits | AID 743050, 2013;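 active = mean activation over triplicate wells above the hit cutoff derived from the earlier primary screen, cut at about 11% in these data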;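 note: 0% = DMSO low control and 100% = 2 mM sodium butyrate high control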
LXRb DAF12 ctr = LXR agonists, Gal4 luciferase reporter, confirmation, counter-screen for hgDAF-12 agonist project, cell-based, luminescence, HEK293, H. glycines campaign; shares compounds with hgDAF-12 ag; 24 h; activation, % at 6.8 µM; 3,300 tested, under 10 active; AID 743051, 2013;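 active = mean activation of the triplicate above a set limit carried over from the primary screen, none filed active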
* marks the source's active call; other numbers are inactive results; . = no result given.

SMILES	DAX1 inh-1	hgDAF-12 ag	hcDAF-12 act	DAX1 inh-2	AHR act	ssDAF-12 act	hgDAF12 conf	LXRb DAF12 ctr	others
COCCN(CC(=O)Nc1cccc(C)c1C)C(=O)c1ccc(S(=O)(=O)N2CCOCC2)cc1	1.0	1.8	0.9	0.2	.	-0.9	.	.
CCC(/C=N/NC(=O)c1ccccc1F)CC	2.3	17.9*	1.4	5.3*	8.2	-0.8	1.3	0.0
Cc1cccc(C(=O)Nc2ccc3ccccc3c2)c1	3.5	13.8*	7.0*	6.8*	3.8	0.8	23.3*	1.0	LXRb hcDAF ctr=2.0;hcDAF12 ag=6.5*
O=C(CCc1nc(-c2ccccc2)no1)N1CCCC1	1.1	3.8	2.8	0.5	12.5	-1.1	.	.
Cc1ccc(/C=C\c2nccc3c2[nH]c2ccccc23)cc1	4.5*	15.4*	4.4	2.1	51.2*	0.6	8.0	0.3
O=C(NCc1ccccc1)c1cc(-c2cccc(O)c2)on1	2.4	18.1*	-0.2	0.1	11.0	-0.2	11.8*	0.4
N/C(=N\OC(=O)c1ccc(Cl)cc1)c1[nH]ncc1Br	3.0	19.1*	11.8*	3.4	9.8	0.8	20.6*	1.3	LXRb hcDAF ctr=1.5;hcDAF12 ag=7.3*
COc1cc(C(=O)Nc2ccc3ccccc3c2)cc(OC)c1OC	-1.2	4.8	0.9	.	.	-0.6	.	.
COc1ccc(-c2noc(-c3ccc(Cl)cc3)n2)cc1	.	.	.	.	3.2	.	.	.
O=C(c1ccc2c(=O)n3c(nc2c1)CCC3)N1CCCSC1=Nc1ccccc1	-0.2	-0.4	0.7	-1.9	-2.1	-0.8	.	.
O=C(Nc1nccs1)c1ccc(-c2ccc(Cl)cc2Cl)o1	0.4	3.5	0.9	0.4	4.0	-0.7	.	.
CN(C)c1nc(N(C)C)nc(N(C#N)CN2C(=O)c3ccccc3S2(=O)=O)n1	0.9	1.2	-0.6	1.5	0.8	-1.3	.	.
Cc1csc(NC(=O)c2ccc3nc[nH]c3c2)n1	2.5	19.7*	9.8*	1.2	33.3	0.1	19.6*	0.9	LXRb hcDAF ctr=1.2;hcDAF12 ag=5.1
COc1ccc(-c2nc3c4ccccc4ccn3c2Cc2cccc(F)c2)cc1OC	-0.7	16.2*	6.7*	.	.	1.0*	14.3*	0.4	LXRb hcDAF ctr=0.6;hcDAF12 ag=7.4*
O=C(CSC1CCc2ccccc21)NNC(=O)Nc1ccc(Cl)cc1 (configuration not stated)	0.8	16.2*	6.5*	.	.	0.8	7.7	0.2
Cc1ccc(-c2nc3ccccc3nc2NN)cc1	2.9	17.9*	11.7*	5.1*	7.7	2.2*	19.9*	0.8	LXRb hcDAF ctr=1.8;hcDAF12 ag=11.3*
O=C1c2ccccc2-c2nc3ccccc3cc21	2.3	15.1*	7.9*	3.6	28.6	1.0*	16.7*	0.8	LXRb hcDAF ctr=1.3;hcDAF12 ag=9.9*
Cn1c(C(=O)NCCCN2CCCCCC2)cc2c(=O)n(C)c3ccccc3c21	1.0	3.6	-0.3	4.0	5.0	-0.4	.	.
c1ccc2sc(-c3ccncc3)nc2c1	0.8	4.6	0.3	1.3	4.4	-0.8	.	.
CCC(=O)OC1(C)C(=O)C=C2C=C(CCCCNC(=O)OC(C)(C)C)OC=C2C1=O (configuration not stated)	.	.	.	.	6.0	.	.	.
CCN1C(=O)c2n[nH]c(C(=O)OC)c2C1=O	0.1	1.2	-0.6	0.9	8.1	-1.3	.	.
N#CC(=C1CCCC1)c1nc(-c2ccccc2)cs1	2.2	17.4*	7.5*	5.2*	6.7	1.7*	21.1*	0.8	LXRb hcDAF ctr=1.3;hcDAF12 ag=6.0*
CCn1c(SCC(=O)C(C)(C)C)nnc1-c1ccccn1	-1.2	-0.4	-1.8	0.2	0.2	-1.2	.	.
Cc1ccc(-c2cn(-c3ccccc3)c(SCC(=O)NC3CCS(=O)(=O)C3)n2)cc1C (configuration not stated)	2.0	17.0*	8.4*	1.1	45.5	-0.2	6.6	0.7	LXRb hcDAF ctr=1.0;hcDAF12 ag=4.1
O=C1C(=O)c2ccccc2C(O)=C1c1ccccc1F	-0.8	-4.8	-1.6	1.6	2.9	-1.1	.	.
SMILES	DAX1 inh-1	hgDAF-12 ag	hcDAF-12 act	DAX1 inh-2	AHR act	ssDAF-12 act	hgDAF12 conf	LXRb DAF12 ctr	others
COc1cc(NC(=O)c2cccc(C)c2)c(OC)cc1NC(=O)CN1CCOCC1	-1.5	-2.2	-2.9	-0.8	19.7	-1.7	.	.
COc1ccc(/C=C2\SC(=O)N(CCCC(=O)Nc3ccc(C(=O)O)cc3)C2=O)cc1	-6.5	-20.9	-9.2	-4.8	.	-3.8	.	.
NC(=O)CCCn1c(C(=O)c2ccc(Cl)cc2)c2ccc([N+](=O)[O-])cc2[n+]1[O-]	-0.5	-4.1	0.7	-1.5	34.4	-1.5	.	.
NC(=O)c1ccccc1NC(=O)c1ccc2ccccc2c1	2.7	22.6*	11.3*	0.0	13.1	3.1*	22.5*	1.0	LXRb hcDAF ctr=1.9;hcDAF12 ag=9.2*
O=C(NC(=S)Nc1ccccc1)c1ccc(Br)o1	1.6	17.1*	7.9*	2.3	11.2	-0.6	13.3*	0.4	LXRb hcDAF ctr=0.7;hcDAF12 ag=7.6*
CN(/N=C/c1ccncc1)c1cnc2ccccc2n1	4.4*	19.0*	6.6*	1.3	40.5	1.5*	12.5*	0.7	LXRb hcDAF ctr=0.9;hcDAF12 ag=10.3*
Cc1ccccc1S(=O)(=O)Nc1nc2ccccc2nc1N1CCc2ccccc2C1	1.8	14.4*	4.9	-0.3	45.7	0.4	10.1	0.1
CCc1cc2cc3c(cc2nc1SCC(=O)OC(C)C)OCO3	0.1	0.6	-0.6	-0.2	8.2	-1.1	.	.
Cc1ccc(Nc2ncnc3c2oc2ccccc23)cc1	2.0	15.4*	10.9*	4.3*	53.6*	1.3*	18.5*	0.7	LXRb hcDAF ctr=1.7;hcDAF12 ag=8.1*
Cc1ccc(S(=O)(=O)N2CCCCC2)cc1NC(=O)CSc1nnc(C2CC2)n1N	-0.2	2.1	-0.2	0.1	1.9	-1.3	.	.

Bioassay records deposited in PubChem BioAssay by The Scripps Research Institute Molecular Screening Center.
